Test results: PubChem BioAssay (NCATS)
Inconclusive results are not listed. Calls of active or inactive are those of the source. Calls come from the whole dose curve; as a rule, active = well fitted cell-killing curve with a large enough effect; inconclusive = small, poorly fitted or top-dose-only effect; inactive = flat fitted curve, though single readings scatter.

test: Cellular viability qHTS for adrenocortical cancer (ACC) cell line SW-13 (AID 1963989); conditions: SW-13 ACC cells viability, CellTiter-Glo, 48 h; activity (max response): active compounds read low; note: nearly all actives have a fitted effect of over 65% in size;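 for activity (max response): cells grown in serum-free medium with ITS supplement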
How it was run: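 SW-13 cells in ITS-supplemented serum-free DMEM were plated overnight, then exposed for 48 h at 37C to compound titrations (up to 46 uM final). Viability was read by CellTiter-Glo luminescence; four-parameter logistic fits gave IC50 and efficacy.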
% is set by controls: 0 for no effect and ±100 for the full control effect; potency is the fitted concentration of half-maximal effect.

SMILES	activity (max response)	Potency
O=C(O)CCCOc1ccc(Cl)cc1Cl	-0.391% (inactive)	
CN(C)C(=O)Oc1cc(OC(=O)N(C)C)cc(C(O)CNC(C)(C)C)c1 (centres undefined)	-8.28% (inactive)	
CC(=O)[C@H]1CC[C@H]2[C@@H]3CC[C@H]4C[C@H](O)CC[C@]4(C)[C@H]3C(=O)C[C@]12C	0.908% (inactive)	
CCN(CCO)CCn1c(Cc2ccccc2)nc2c1c(=O)n(C)c(=O)n2C	7.74% (inactive)	
CC(CC(C#N)(c1ccccc1)c1ccccc1)N(C)C (centres undefined)	-32% (inactive)	
O=C1NCN(c2ccccc2)C12CCN(CC1COc3ccccc3O1)CC2 (centres undefined)	-9.54% (inactive)	
C[C@]12CC[C@H]3[C@@H](CCC4=CC(=O)CC[C@@H]43)[C@@H]1CC[C@@H]2OC(=O)CCc1ccccc1	-0.27% (inactive)	
CCC(COC(=O)c1cc(OC)c(OC)c(OC)c1)(c1ccccc1)N(C)C (centres undefined)	-2.65% (inactive)	
CN[C@@H]1C[C@H]2O[C@@](C)([C@@H]1OC)n1c3ccccc3c3c4c(c5c6ccccc6n2c5c31)C(=O)NC4		0.1 µM (active)
CN1CC[C@]23c4c5ccc(O)c4O[C@H]2[C@@H](O)CC[C@H]3[C@H]1C5	-1.35% (inactive)	
CNCC(=O)c1ccc(O)c(O)c1	2.58% (inactive)	
CC(C)=CCN1CC[C@@]2(C)c3cc(O)ccc3C[C@@H]1[C@@H]2C		39.8 µM (active)
N#CC(C#N)=Cc1ccc(O)c(O)c1	13.2% (inactive)	
Clc1ccc(CSC(Cn2ccnc2)c2ccc(Cl)cc2Cl)cc1 (centres undefined)		8.2 µM (active)
OC(c1ccccc1)(c1ccccc1)C1CCNCC1	1.1% (inactive)	
C[C@]12CC[C@H]3[C@@H](CCC4=CC(=O)CC[C@@H]43)[C@@H]1CC[C@@H]2OC(=O)CCC1CCCCC1	-4.2% (inactive)	
COc1cc([C@@H]2c3cc4c(cc3[C@@H](O)C3COC(=O)C32)OCO4)cc(OC)c1O (some centres undefined)		0.316 µM (active)
CCN(CC)Cc1nccn1-c1ccc([N+](=O)[O-])cc1C(=O)c1ccccc1Cl	-3.26% (inactive)	
O=C1OC(CCN2CCCCC2)OC1(c1ccccc1)c1ccccc1 (centres undefined)	2.23% (inactive)	
O=c1c(C2CC(c3ccc(-c4ccc(Br)cc4)cc3)Cc3ccccc32)c(O)sc2ccccc12 (centres undefined)		5.8 µM (active)

SMILES	activity (max response)	Potency
O=C(O)C1=CCCN(CCOC(c2ccc(C(F)(F)F)cc2)c2ccc(C(F)(F)F)cc2)C1	-19.1% (inactive)	
CC1(C)CC[C@]2(NC(=O)C(C)(F)F)CC[C@]3(C)[C@H](C(=O)C=C4[C@@]5(C)C=C(C#N)C(=O)C(C)(C)[C@@H]5CC[C@]43C)[C@@H]2C1		4.47 µM (active)
O=C1CN2CCOC2(c2ccccc2Cl)c2cc(Cl)ccc2N1 (centres undefined)	-4.14% (inactive)	
CCCN(CCC)C(=O)Cc1c(-c2ccc(Cl)cc2)nc2ccc(Cl)cn12	-9.21% (inactive)	
C[C@H](Nc1ncnc2nc[nH]c12)c1nc2ccc(F)cc2c(=O)n1-c1ccccc1	-19.1% (inactive)	
CN(C)CCc1c[nH]c2ccc(O)cc12	2.14% (inactive)	
CC(Cc1ccc2c(c1)OCO2)NO (centres undefined)	-5.75% (inactive)	
CCC(=O)O[C@H]1CC[C@H]2[C@@H]3CCC4=CC(=O)CC[C@]4(C)[C@H]3CC[C@]12C	-15% (inactive)	
CN1CCc2cc(Cl)c(O)cc2[C@H]2c3ccccc3CC[C@@H]21	-19.8% (inactive)	
C[C@]12COC(=O)C[C@@H]1CC[C@@H]1[C@@H]2CC[C@@]2(C)[C@H]1CC[C@]2(C)O	-23.6% (inactive)	
CC1=C(C(=O)O)N2C(=O)[C@@H](N)[C@H]2SC1	6.68% (inactive)	
CC[C@H]1C[C@H]2[C@@H]3CCC4=CC(=O)CC[C@@H]4[C@H]3CC[C@]2(C)[C@H]1O	-16.6% (inactive)	
CCc1cc2c(s1)-n1c(C)nnc1CN=C2c1ccccc1Cl	12.2% (inactive)	
CC[C@@H](CO)NC(=O)[C@@H]1C=C2c3cccc4[nH]cc(c34)C[C@H]2N(C)C1	-27.7% (inactive)	
CCOC(=O)c1cncn1C(C)c1ccccc1 (centres undefined)	4.76% (inactive)	
Clc1ccc(C(c2ccc(Cl)cc2)C(Cl)(Cl)Cl)cc1	4.08% (inactive)	
O=C(N[C@H]1N=C(c2ccccc2F)c2cccc3c2N(CC3)C1=O)c1cc2ccccc2[nH]1	11.2% (inactive)	
CC1(C)CC/C(=C/c2ccc(Cl)cc2)C1(O)Cn1cncn1 (centres undefined)	3.72% (inactive)	
O=[N+]([O-])c1c(Cl)c(Cl)cc(Cl)c1Cl	-0.162% (inactive)	
